# Results taken from PubChem BioAssay (NCI).
# This is part of a sample that, as a whole, favours compounds with a hit. Of some 79,000 tested, about 15% had one in any assay. Values without a mark were called inactive. Activity calls are given as the source filed them. Cut-off read from the data, not from the text of the source: active = growth inhibition above about 70%; inactive = the rest.
# Key:
# [1] = NCI Yeast Anticancer Drug Screen. Data for the rad52 strain (AID 147);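 note: 0% = growth of vehicle-treated control cultures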; conditions: S. cerevisiae rad52 mutant growth inhibition, stronger effect = higher value
# In short: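 Screen used a yeast mutant impaired in DNA repair. After compound exposure, growth was measured. Values reflect inhibition compared with vehicle-treated cells.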
# [2] = NCI Yeast Anticancer Drug Screen. Data for the wt1 strain (AID 149);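 note: 0% = growth of vehicle-treated wt1 cultures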; conditions: S. cerevisiae wt1 strain (SPY 50644) growth inhibition, stronger effect = higher value
# In short: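 Using yeast strain wt1, compound-induced growth inhibition was determined against vehicle-treated cultures.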
# [3] = NCI Yeast Anticancer Drug Screen. Data for the rad50EPP+ strain (AID 151);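 note: 0% = growth of vehicle-treated control cultures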; conditions: S. cerevisiae rad50 mutant strain, stronger effect = higher value
# In short: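 Exposing the rad50EPP+ strain to each compound, growth was compared with vehicle-only cultures to give inhibition.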
# [4] = NCI Yeast Anticancer Drug Screen. Data for the mgt1 strain (AID 153); conditions: S. cerevisiae mgt1 mutant growth inhibition, stronger effect = higher value
# In short: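 Genetically defined yeast (mgt1) treated with compound; inhibition of growth expressed against vehicle-treated controls.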
# [5] = NCI Yeast Anticancer Drug Screen. Data for the rad50 strain (AID 155);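 note: 0% = growth of vehicle-only cultures of the same strain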; conditions: S. cerevisiae rad50 strain growth inhibition, stronger effect = higher value
# In short: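 Relative growth inhibition (compound vs vehicle) was measured in yeast with a defined repair-gene alteration.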
# [6] = NCI Yeast Anticancer Drug Screen. Data for the mec2-1 strain (AID 157); conditions: S. cerevisiae mec2-1 strain, stronger effect = higher value
# In short: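 Readout is yeast growth inhibition, normalised to vehicle-treated controls, in the mec2-1 strain exposed to compound.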
# [7] = NCI Yeast Anticancer Drug Screen. Data for the rad14 strain (AID 159);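 note: 0% = growth of vehicle-treated control cultures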; conditions: S. cerevisiae rad14 strain growth inhibition, stronger effect = higher value
# In short: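 Screen for anticancer potential: a yeast strain altered in DNA damage repair is grown with compound, and reduced growth is quantified against vehicle controls.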
# [8] = NCI Yeast Anticancer Drug Screen. Data for the sgs1 mgt1 strain (AID 161);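 note: 0% = growth of cultures given vehicle only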; conditions: S. cerevisiae sgs1 mgt1 strain, stronger effect = higher value
# In short: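 Growth of a repair-deficient yeast mutant was monitored after compound treatment and expressed as inhibition relative to vehicle-treated cultures.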
# [9] = NCI Yeast Anticancer Drug Screen. Data for the CLN2oe strain (AID 163);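 note: 0% = growth of vehicle-only control cultures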; conditions: S. cerevisiae CLN2oe strain, stronger effect = higher value
# In short: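 Values reflect how much compound exposure reduced yeast growth, referenced to vehicle-exposed cells. Assay organism is a strain with a defined genetic change affecting cell-cycle control.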
# [10] = NCI Yeast Anticancer Drug Screen. Data for the cln2 rad14 strain (AID 165);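 note: 0% = growth equal to vehicle treated cultures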; conditions: S. cerevisiae cln2 rad14 strain, stronger effect = higher value
# In short: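 Relative to vehicle controls, growth inhibition of compound-treated cln2 rad14 yeast was recorded.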
# [11] = NCI Yeast Anticancer Drug Screen. Data for the bub3 strain (AID 167); conditions: S. cerevisiae bub3 mutant strain, stronger effect = higher value
# In short: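 Screening used yeast with an engineered genetic alteration affecting cell cycle control. Compound-exposed cultures were compared with vehicle cultures, and reduced growth was taken as inhibition.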
# [12] = NCI Yeast Anticancer Drug Screen. Data for the wt2 strain (AID 169);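 note: 0% = growth of vehicle-treated yeast cultures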; conditions: S. cerevisiae wt2 strain growth inhibition, stronger effect = higher value
# In short: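 Values express reduction in yeast growth under compound treatment, referenced to vehicle-treated cells.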
# [13] = NCI Yeast Anticancer Drug Screen. Data for the mlh1 strain (AID 171);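 note: 0% = growth of vehicle-treated control cultures of the same strain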; conditions: S. cerevisiae mlh1 strain growth inhibition, stronger effect = higher value
# In short: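 Steps: expose the defined-mutant yeast strain to compound; expose a parallel culture to vehicle; measure growth; express compound effect as inhibition relative to the vehicle culture.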
# [14] = NCI Yeast Anticancer Drug Screen. Data for the sgs1 strain (AID 173);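 note: 0% = growth of vehicle-only control cultures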; conditions: S. cerevisiae sgs1 mutant, stronger effect = higher value
# In short: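 Treat defined-mutant yeast with compound; measure growth; calculate inhibition relative to vehicle-treated cells.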
# [15] = NCI Yeast Anticancer Drug Screen. Data for the mlh1 rad18 strain (AID 175); conditions: S. cerevisiae mlh1 rad18 strain growth inhibition, stronger effect = higher value
# In short: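 Test agents were incubated with a yeast strain of defined genotype (DNA damage repair defect). Inhibition of growth was derived by comparison with vehicle-exposed cultures.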
# [16] = NCI Yeast Anticancer Drug Screen. Data for the rad18 strain (AID 177); conditions: S. cerevisiae rad18 mutant growth inhibition, stronger effect = higher value
# In short: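 A genetically defined yeast mutant impaired in DNA damage repair was treated with test compounds, then its growth was measured against cultures receiving vehicle alone.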
# [17] = at 5.0 µM (retest, dose inferred, filed as 0.5)
# [18] = at 50.0 µM (retest, dose inferred, filed as 5.0)
compound,measurement,setting,value
COc1cc2c(cc1[N+](=O)[O-])C(=O)C(Br)(Br)CCC2,growth inhibition,[1]; at 1.2 µM,39%
same,growth inhibition,[1]; at 3.7 µM,63%
same,growth inhibition,[1]; at 11.0 µM,98% (active)
same,growth inhibition,[1]; at 33.0 µM,99% (active)
same,growth inhibition,[1]; at 100.0 µM,94% (active)
same,growth inhibition,[2]; at 1.2 µM,38%
same,growth inhibition,[2]; at 3.7 µM,50%
same,growth inhibition,[2]; at 11.0 µM,91% (active)
same,growth inhibition,[2]; at 33.0 µM,99% (active)
same,growth inhibition,[2]; at 100.0 µM,98% (active)
same,growth inhibition,[3]; at 1.2 µM,40%
same,growth inhibition,[3]; at 3.7 µM,73% (active)
same,growth inhibition,[3]; at 11.0 µM,99% (active)
same,growth inhibition,[3]; at 33.0 µM,100% (active)
same,growth inhibition,[3]; at 100.0 µM,96% (active)
same,growth inhibition,[4]; at 1.2 µM,50%
same,growth inhibition,[4]; at 3.7 µM,73% (active)
same,growth inhibition,[4]; at 11.0 µM,100% (active)
same,growth inhibition,[4]; at 33.0 µM,99% (active)
same,growth inhibition,[4]; at 100.0 µM,97% (active)
same,growth inhibition,[5]; at 1.2 µM,42%
same,growth inhibition,[5]; at 3.7 µM,50%
same,growth inhibition,[5]; [17],8%
same,growth inhibition,[5]; at 11.0 µM,97% (active)
same,growth inhibition,[5]; at 33.0 µM,99% (active)
same,growth inhibition,[5]; [18],98% (active)
same,growth inhibition,[5]; at 50.0 µM,91.2% (active)
same,growth inhibition,[5]; at 100.0 µM,95% (active)
same,growth inhibition,[6]; at 1.2 µM,35%
same,growth inhibition,[6]; at 3.7 µM,41%
same,growth inhibition,[6]; [17],31%
same,growth inhibition,[6]; at 11.0 µM,99% (active)
same,growth inhibition,[6]; at 33.0 µM,100% (active)
same,growth inhibition,[6]; [18],100% (active)
same,growth inhibition,[6]; at 50.0 µM,93.5% (active)
same,growth inhibition,[6]; at 100.0 µM,96% (active)
same,growth inhibition,[7]; at 1.2 µM,33%
same,growth inhibition,[7]; at 3.7 µM,44%
same,growth inhibition,[7]; at 11.0 µM,99% (active)
same,growth inhibition,[7]; at 33.0 µM,100% (active)
same,growth inhibition,[7]; at 100.0 µM,96% (active)
same,growth inhibition,[8]; [17],49%
same,growth inhibition,[8]; [18],100% (active)
same,growth inhibition,[8]; at 50.0 µM,90% (active)
same,growth inhibition,[9]; at 1.2 µM,21%
same,growth inhibition,[9]; at 3.7 µM,21%
same,growth inhibition,[9]; at 11.0 µM,55%
same,growth inhibition,[9]; at 33.0 µM,98% (active)
same,growth inhibition,[9]; at 100.0 µM,93% (active)
same,growth inhibition,[10]; [17],25%
same,growth inhibition,[10]; [18],98% (active)
same,growth inhibition,[10]; at 50.0 µM,90% (active)
same,growth inhibition,[11]; at 1.2 µM,9%
same,growth inhibition,[11]; at 3.7 µM,36%
same,growth inhibition,[11]; [17],42%
same,growth inhibition,[11]; at 11.0 µM,98% (active)
same,growth inhibition,[11]; at 33.0 µM,99% (active)
same,growth inhibition,[11]; [18],99% (active)
same,growth inhibition,[11]; at 50.0 µM,90% (active)
same,growth inhibition,[11]; at 100.0 µM,92% (active)
same,growth inhibition,[12]; at 1.2 µM,6%
same,growth inhibition,[12]; at 3.7 µM,11%
same,growth inhibition,[12]; at 11.0 µM,90% (active)
same,growth inhibition,[12]; at 33.0 µM,99% (active)
same,growth inhibition,[12]; at 100.0 µM,95% (active)
same,growth inhibition,[13]; at 1.2 µM,50%
same,growth inhibition,[13]; at 3.7 µM,73% (active)
same,growth inhibition,[13]; at 11.0 µM,100% (active)
same,growth inhibition,[13]; at 33.0 µM,99% (active)
same,growth inhibition,[13]; at 100.0 µM,97% (active)
same,growth inhibition,[14]; at 1.2 µM,38%
same,growth inhibition,[14]; at 3.7 µM,45%
same,growth inhibition,[14]; at 11.0 µM,83% (active)
same,growth inhibition,[14]; at 33.0 µM,99% (active)
same,growth inhibition,[14]; at 100.0 µM,97% (active)
same,growth inhibition,[15]; [17],18%
same,growth inhibition,[15]; [18],99% (active)
same,growth inhibition,[15]; at 50.0 µM,90.8% (active)
same,growth inhibition,[16]; at 1.2 µM,33%
same,growth inhibition,[16]; at 3.7 µM,64%
same,growth inhibition,[16]; at 11.0 µM,96% (active)
same,growth inhibition,[16]; at 33.0 µM,99% (active)
same,growth inhibition,[16]; at 100.0 µM,95% (active)
